Test results as given in the supplement of paper PMC11732987, “Enantioselective OTUD7B fragment discovery through chemoproteomics screening and high-throughput optimisation” (Communications Chemistry, 2025).

What was measured:
Assay in all cases: log2 ratio of Biotin-Ahx-Ub-VS probe labelling (fragment/DMSO); higher = less target engagement (more negative = stronger competition), active = hit call of the paper (q ≤ 0.05, log2 ratio ≤ -1)
Conditions in all cases: compound concentration: 200 uM; treatment time: 3 h
USP9X = USP9X (UniProt Q93008)
Sequence of USP9X (Q93008 whole entry, the tested form may be a part): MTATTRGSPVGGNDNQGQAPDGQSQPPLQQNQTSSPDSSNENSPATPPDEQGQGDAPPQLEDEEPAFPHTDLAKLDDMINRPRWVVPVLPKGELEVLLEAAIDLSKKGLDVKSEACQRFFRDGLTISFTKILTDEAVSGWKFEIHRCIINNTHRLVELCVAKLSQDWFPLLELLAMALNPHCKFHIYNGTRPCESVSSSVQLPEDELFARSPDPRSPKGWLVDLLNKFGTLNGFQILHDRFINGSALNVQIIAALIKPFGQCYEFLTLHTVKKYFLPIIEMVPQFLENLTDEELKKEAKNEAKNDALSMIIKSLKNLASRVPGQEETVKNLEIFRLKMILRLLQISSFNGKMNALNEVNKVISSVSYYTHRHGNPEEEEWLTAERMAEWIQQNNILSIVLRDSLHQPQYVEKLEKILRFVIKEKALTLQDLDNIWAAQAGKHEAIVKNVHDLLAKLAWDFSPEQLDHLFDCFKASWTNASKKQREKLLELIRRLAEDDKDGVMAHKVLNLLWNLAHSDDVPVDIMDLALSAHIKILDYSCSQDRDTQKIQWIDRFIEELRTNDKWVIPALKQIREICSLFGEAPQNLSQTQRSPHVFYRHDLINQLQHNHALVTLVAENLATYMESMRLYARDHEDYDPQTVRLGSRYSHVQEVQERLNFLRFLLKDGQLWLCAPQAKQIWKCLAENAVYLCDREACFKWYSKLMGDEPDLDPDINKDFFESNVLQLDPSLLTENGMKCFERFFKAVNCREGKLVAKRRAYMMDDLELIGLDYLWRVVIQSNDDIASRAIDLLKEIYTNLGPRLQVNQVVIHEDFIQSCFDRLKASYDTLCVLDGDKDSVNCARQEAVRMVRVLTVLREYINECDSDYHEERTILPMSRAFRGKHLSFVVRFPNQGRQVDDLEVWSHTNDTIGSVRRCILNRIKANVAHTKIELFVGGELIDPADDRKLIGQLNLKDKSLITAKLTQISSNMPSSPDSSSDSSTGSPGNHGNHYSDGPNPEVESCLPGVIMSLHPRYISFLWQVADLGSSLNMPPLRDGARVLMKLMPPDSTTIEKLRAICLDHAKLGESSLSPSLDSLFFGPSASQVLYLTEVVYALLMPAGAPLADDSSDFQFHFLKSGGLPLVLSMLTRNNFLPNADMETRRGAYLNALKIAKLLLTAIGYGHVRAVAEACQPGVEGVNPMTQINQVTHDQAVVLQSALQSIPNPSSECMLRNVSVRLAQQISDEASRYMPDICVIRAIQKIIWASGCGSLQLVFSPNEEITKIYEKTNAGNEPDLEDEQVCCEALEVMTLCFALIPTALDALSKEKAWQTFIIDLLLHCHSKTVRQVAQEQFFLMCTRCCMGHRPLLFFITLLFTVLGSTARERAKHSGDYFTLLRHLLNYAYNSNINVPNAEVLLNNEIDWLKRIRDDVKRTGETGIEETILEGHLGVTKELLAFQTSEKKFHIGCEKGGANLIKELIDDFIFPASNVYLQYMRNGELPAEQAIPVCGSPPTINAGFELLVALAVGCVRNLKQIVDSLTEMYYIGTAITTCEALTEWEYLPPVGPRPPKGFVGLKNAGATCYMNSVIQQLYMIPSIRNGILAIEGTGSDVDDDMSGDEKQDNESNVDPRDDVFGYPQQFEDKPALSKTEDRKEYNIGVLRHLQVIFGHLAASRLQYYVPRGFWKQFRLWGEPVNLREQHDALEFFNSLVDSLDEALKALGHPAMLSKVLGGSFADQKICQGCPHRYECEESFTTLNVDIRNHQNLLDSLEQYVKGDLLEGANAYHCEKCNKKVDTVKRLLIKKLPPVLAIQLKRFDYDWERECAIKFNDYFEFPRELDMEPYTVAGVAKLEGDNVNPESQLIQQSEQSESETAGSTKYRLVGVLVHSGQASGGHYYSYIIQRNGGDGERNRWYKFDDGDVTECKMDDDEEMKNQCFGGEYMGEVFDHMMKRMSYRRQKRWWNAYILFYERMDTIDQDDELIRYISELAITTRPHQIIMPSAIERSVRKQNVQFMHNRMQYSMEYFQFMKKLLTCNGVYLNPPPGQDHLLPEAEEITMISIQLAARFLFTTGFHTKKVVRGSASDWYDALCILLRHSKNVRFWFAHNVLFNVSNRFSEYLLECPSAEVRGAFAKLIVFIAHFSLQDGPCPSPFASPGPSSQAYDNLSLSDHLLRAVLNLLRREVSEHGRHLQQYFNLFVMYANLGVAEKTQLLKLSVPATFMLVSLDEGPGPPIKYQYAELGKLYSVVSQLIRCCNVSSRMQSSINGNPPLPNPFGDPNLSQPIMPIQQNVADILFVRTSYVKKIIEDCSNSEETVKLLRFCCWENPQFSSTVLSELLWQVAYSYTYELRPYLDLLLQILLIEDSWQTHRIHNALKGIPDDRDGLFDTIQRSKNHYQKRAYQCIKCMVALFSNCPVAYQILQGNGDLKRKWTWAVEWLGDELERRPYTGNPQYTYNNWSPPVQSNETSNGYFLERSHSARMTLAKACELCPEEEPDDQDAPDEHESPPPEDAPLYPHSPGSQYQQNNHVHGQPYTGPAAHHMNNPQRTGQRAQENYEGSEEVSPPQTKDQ
How it was run: (§1)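 In triplicate, 495 µg of HEK293T lysate per sample was incubated with fragment at 200 µM or vehicle for 3 h. Biotin-Ahx-Ub-VS was then added to 0.5 µM final for 1 h, and labelled DUBs were captured with NeutrAvidin, digested with LysC and trypsin, and measured by diaPASEF LC-MS/MS. Data are average log2 fragment/vehicle ratios by unpaired t-test from global-median-normalised Spectronaut label-free quantities, restricted to proteins with ≥2 unique peptides.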

UniProt O00487 = biological target: UniProt O00487
Sequence of UniProt O00487 (O00487 whole entry): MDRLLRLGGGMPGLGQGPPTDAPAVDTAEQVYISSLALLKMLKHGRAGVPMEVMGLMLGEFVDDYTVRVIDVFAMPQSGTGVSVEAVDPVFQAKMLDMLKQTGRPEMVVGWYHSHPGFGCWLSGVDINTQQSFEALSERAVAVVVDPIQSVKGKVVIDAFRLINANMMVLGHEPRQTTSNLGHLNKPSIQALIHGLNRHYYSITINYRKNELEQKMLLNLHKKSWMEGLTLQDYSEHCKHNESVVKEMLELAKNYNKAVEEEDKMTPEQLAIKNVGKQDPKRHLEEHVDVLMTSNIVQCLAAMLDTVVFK
How it was run: as §1

UniProt O00507 = biological target: UniProt O00507
How it was run: as §1

UniProt P51784 = biological target: UniProt P51784
Sequence of UniProt P51784 (P51784 whole entry): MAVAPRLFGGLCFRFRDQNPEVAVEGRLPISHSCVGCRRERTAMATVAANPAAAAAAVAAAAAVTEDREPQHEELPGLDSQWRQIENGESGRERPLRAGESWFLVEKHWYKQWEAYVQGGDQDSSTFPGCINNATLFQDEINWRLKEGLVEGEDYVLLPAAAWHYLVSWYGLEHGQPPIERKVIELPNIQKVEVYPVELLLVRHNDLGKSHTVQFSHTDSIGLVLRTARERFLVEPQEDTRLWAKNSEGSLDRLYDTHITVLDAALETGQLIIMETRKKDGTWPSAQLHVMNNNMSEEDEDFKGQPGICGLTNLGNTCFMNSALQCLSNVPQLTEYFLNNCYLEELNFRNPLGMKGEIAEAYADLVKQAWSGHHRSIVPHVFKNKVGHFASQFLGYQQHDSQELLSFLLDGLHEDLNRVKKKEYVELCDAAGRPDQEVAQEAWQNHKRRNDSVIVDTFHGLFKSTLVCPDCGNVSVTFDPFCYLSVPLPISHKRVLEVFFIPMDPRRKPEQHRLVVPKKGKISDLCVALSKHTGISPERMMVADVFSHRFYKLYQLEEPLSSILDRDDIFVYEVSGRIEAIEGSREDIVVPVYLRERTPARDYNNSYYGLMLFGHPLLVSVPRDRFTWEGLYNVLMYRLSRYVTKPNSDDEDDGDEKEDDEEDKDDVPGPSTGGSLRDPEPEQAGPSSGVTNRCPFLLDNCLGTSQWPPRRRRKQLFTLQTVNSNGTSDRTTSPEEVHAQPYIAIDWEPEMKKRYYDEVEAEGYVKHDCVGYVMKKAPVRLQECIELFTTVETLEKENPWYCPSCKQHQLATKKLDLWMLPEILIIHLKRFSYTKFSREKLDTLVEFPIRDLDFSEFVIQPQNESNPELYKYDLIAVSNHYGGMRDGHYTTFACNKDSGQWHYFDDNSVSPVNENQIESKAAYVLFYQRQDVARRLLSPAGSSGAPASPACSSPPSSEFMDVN
How it was run: as §1

UniProt Q5T2D3 = biological target: T1, UniProt Q5T2D3
T1 sequence (whole entry): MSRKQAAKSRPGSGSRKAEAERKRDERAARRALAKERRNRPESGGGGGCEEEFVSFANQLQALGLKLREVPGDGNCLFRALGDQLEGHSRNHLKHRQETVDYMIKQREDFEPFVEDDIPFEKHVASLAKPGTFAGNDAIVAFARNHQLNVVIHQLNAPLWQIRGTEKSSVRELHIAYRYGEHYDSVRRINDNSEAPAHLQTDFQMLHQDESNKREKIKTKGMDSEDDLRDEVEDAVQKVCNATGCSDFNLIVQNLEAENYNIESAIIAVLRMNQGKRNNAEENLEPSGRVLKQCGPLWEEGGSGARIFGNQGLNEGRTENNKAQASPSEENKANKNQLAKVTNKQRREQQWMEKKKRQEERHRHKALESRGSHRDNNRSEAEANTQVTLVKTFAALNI
How it was run: as §1

UniProt Q8TE49 = biological target: T2, UniProt Q8TE49
T2 sequence (whole entry): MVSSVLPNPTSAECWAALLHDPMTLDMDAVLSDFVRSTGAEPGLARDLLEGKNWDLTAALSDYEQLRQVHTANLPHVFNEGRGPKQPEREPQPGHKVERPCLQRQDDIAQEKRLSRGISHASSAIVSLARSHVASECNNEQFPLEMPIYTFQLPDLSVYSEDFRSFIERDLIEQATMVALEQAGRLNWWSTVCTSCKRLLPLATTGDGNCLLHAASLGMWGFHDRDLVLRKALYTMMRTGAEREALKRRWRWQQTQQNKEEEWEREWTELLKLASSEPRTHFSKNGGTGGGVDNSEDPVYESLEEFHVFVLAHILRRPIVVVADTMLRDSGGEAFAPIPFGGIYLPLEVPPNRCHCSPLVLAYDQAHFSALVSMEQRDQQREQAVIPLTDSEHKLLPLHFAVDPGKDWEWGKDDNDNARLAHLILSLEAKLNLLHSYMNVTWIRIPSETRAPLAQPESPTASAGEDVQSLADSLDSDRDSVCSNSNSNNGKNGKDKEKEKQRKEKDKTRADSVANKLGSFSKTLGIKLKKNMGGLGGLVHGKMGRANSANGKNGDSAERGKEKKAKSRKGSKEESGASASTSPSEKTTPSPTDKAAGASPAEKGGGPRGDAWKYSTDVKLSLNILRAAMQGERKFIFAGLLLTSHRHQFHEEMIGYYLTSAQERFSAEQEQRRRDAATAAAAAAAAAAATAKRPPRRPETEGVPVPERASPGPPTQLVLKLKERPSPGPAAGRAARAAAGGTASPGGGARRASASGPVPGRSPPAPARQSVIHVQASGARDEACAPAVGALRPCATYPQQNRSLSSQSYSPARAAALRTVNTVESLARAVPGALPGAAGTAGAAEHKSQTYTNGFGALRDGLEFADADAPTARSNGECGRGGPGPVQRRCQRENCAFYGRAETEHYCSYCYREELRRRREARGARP
How it was run: as §1

UniProt Q9P2H5 = biological target: T3, UniProt Q9P2H5
T3 sequence (whole entry): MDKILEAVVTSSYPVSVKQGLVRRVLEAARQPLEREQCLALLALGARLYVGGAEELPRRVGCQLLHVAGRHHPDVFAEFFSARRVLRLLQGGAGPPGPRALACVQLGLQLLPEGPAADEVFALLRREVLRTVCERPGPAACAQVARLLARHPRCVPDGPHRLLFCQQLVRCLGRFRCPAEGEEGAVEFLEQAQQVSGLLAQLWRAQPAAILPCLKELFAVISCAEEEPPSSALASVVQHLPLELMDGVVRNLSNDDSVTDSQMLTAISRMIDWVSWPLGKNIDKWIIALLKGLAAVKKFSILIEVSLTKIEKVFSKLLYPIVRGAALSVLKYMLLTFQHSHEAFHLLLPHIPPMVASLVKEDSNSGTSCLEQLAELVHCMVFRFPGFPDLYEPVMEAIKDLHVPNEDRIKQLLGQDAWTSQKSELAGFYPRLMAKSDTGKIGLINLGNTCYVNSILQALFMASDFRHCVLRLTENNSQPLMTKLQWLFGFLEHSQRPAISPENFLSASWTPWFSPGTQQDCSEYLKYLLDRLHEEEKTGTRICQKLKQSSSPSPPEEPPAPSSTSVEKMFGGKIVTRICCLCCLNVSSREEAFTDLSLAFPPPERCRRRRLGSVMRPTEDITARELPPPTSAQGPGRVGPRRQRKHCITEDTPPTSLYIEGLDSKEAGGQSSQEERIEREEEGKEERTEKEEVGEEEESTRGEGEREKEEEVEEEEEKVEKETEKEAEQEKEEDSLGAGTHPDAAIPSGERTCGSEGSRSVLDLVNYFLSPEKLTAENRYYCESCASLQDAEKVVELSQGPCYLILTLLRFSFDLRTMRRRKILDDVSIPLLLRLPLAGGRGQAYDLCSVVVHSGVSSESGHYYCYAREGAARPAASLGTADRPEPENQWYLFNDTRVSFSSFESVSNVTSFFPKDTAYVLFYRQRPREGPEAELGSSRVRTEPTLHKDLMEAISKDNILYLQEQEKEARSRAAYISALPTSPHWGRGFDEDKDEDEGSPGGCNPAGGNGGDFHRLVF
How it was run: as §1

UniProt Q9UGI0 = biological target: T4, UniProt Q9UGI0
T4 sequence (whole entry): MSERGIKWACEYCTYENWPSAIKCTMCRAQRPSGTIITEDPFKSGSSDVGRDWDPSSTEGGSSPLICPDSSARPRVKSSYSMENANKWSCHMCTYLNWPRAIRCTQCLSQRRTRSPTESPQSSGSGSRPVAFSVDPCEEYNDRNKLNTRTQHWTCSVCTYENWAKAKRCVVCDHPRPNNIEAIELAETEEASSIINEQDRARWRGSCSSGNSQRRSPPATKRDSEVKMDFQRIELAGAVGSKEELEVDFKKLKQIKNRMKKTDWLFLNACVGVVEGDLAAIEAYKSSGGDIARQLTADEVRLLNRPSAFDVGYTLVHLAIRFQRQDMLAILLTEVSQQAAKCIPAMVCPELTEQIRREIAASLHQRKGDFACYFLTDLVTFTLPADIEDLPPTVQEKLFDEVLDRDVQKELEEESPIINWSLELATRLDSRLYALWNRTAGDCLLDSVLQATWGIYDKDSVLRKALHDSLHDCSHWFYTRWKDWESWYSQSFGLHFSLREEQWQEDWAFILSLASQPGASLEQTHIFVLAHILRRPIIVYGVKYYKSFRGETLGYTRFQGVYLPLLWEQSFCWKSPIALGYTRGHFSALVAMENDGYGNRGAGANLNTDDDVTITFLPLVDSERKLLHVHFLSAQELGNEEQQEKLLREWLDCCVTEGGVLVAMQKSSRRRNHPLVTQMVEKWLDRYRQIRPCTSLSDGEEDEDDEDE
How it was run: as §1

YOD1 = biological target: T5, YOD1 (UniProt Q5VVQ6)
T5 sequence (whole entry): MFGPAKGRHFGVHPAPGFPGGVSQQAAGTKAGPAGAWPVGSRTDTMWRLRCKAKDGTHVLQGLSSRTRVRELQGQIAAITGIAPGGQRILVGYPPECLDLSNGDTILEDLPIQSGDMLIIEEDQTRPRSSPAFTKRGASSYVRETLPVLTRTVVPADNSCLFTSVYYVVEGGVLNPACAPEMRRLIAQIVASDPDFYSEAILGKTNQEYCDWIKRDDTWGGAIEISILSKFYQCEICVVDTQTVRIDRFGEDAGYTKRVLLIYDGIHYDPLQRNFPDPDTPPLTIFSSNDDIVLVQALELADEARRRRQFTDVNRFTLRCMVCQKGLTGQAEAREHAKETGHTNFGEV
How it was run: as §1

Measured: log2 ratio of Biotin-Ahx-Ub-VS probe labelling

O=C(CCl)Nc1cc2c(cc1Cl)OCCCO2
inactive: USP9X 0.118 | UniProt O00487 -0.147 | UniProt O00507 0.443 | UniProt P51784 0.0196 | UniProt Q5T2D3 0.0208 | UniProt Q8TE49 -0.506 | UniProt Q9P2H5 -0.0168 | UniProt Q9UGI0 -0.0467 | YOD1 0.361
